UGM FP inh – blocks M. tuberculosis UGM enzyme; P9WIQ1; purified UGM, fluorescence polarization probe displacement; inhibition, % at 10 µM; actives 0.06% (n = 320,000); in the data active = inhibition above about 10%, passing the limit was not always enough
Mtb betalactam – beta-lactam sensitization of Mtb H37Rv. M. tuberculosis H37Rv growth with meropenem, percent inhibition. inhibition, % at 25 µM. actives 0.27% (n = 330,000). AID 434955; call rule not given here;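 also: growth measured after seven days incubation then overnight dye step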
FBA Mtb inh – inhibitors of M. tuberculosis fructose-bisphosphate aldolase | purified M. tuberculosis FBA, fluorescence read-out | inhibition, % at 1 µM | actives 2.3% (n = 360,000); in the data active = inhibition above about 27%
RecA intein inh – inhibitors of M. tuberculosis RecA intein splicing. inhibition, % (concentration not given with the values). actives 0.75% (n = 290,000). P9WHJ3. AID 2221. cell-free RecA intein splicing, fluorescence; in the data active = inhibition above about 30%
Target sequence (P9WHJ3 whole entry, looked up): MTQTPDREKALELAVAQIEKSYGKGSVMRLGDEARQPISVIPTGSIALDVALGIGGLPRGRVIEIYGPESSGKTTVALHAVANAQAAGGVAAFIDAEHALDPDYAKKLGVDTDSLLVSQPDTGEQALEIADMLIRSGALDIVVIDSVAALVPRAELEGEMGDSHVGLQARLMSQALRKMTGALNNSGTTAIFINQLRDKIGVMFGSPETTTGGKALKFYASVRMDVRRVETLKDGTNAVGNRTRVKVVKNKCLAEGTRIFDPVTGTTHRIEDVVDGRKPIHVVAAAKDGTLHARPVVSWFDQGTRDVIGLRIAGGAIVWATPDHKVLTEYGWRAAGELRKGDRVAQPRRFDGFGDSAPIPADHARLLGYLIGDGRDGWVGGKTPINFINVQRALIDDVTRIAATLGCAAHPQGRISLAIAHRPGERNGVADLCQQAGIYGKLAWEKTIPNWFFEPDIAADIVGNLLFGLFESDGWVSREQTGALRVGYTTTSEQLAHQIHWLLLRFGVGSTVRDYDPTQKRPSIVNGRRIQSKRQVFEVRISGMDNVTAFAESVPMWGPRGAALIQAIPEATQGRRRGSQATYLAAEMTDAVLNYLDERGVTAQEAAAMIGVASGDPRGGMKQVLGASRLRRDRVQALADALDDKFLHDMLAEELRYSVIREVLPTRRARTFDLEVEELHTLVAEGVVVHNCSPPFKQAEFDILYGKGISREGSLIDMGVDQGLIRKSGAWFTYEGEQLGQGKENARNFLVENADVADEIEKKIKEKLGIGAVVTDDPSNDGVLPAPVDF
GDH-TPI counter – GDH-TPI coupled enzyme inhibition counter-screen; actives 1.2% (n = 360,000); inhibition, % at 4.8 µM; GDH-TPI coupled enzyme counterscreen, NADH absorbance; in the data active = inhibition above about 30%
Rv3671c inh – inhibitors of M. tuberculosis serine protease Rv3671c | P9WHR9 | inhibition, % at 5.96 µM | actives 0.048% (n = 320,000) | AID 2606; in the data active = inhibition above about 38%;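 also: extracellular domain of Rv3671c used as enzyme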
Each line names hits and unclear results; the compound was inactive in the other large screens. Rows were chosen to be rich in hits. Some 4% of all compounds tested hit in one or more screens of this group.

CCN(CC)c1ccc(C=Nc2ccc(OC)c(S(=O)(=O)N3CCOCC3)c2)c(O)c1	GDH-TPI counter 32 (no result: RecA intein inh)
COC(=O)C1=C(C)NC2=C(C(=O)CCC2)C1c1ccsc1 (stereo unspecified)	none (no result: UGM FP inh, Mtb betalactam, FBA Mtb inh, GDH-TPI counter, Rv3671c inh)
COc1ccc2cc3cc(C(=O)Nc4ccc5c(c4)OCO5)oc3nc2c1	none
Cc1nc2ccccn2c1C(=O)N/N=C/c1cc(C)n(-c2ccc(Cl)cc2)c1C	GDH-TPI counter 36
Cc1ccc(S(=O)(=O)c2cc3cc(Br)ccc3oc2=O)cc1	none (no result: UGM FP inh)
CCOC(=O)c1cc(-c2cccc(C(F)(F)F)c2)nc2nc(SC)[nH]c(=O)c12	none
COc1ccc(/C=N/NC(=O)c2cccs2)c2ccccc12	GDH-TPI counter 32 (no result: RecA intein inh)
CC(C)Cn1c(N)c(C(=O)COC(=O)c2nccnc2N)c(=O)n(C)c1=O	FBA Mtb inh active (no result: RecA intein inh)
COC(=O)C1=CN(C)C=C(C(=O)OC)C1c1ccccc1Cl	FBA Mtb inh 199.1
O=C(O)c1ccc(N/N=C/C=C/c2ccccc2)cc1	GDH-TPI counter 33.0
Cn1c(C(=O)NC2CCCCC2)cc2c(=O)n3ccccc3nc21	FBA Mtb inh 113.8
NS(=O)(=O)c1ccc(NC(=O)/C(=C/c2ccncc2)NC(=O)c2ccccc2)cc1	none
COc1ccc(CNC(=S)Nc2ccc3nc(N4CCN(C)CC4)cc(C)c3c2)cc1	none
Cc1ccc(Nc2nc(C)cc(C)c2C(N)=O)c(C)c1	none
NC(=O)C(C(=O)/C=C/c1ccc(Cl)cc1)=C1SCCS1	GDH-TPI counter 44 (no result: RecA intein inh)
O=C1C=C(c2ccc(CO)cc2)C[C@@H](c2ccc(F)cc2)C1	none (no result: UGM FP inh, Mtb betalactam, RecA intein inh, Rv3671c inh)
O=c1[nH]c(=S)[nH]c2c1C(c1ccc(Cl)cc1)OC(CCc1ccccc1)C2 (stereo unspecified)	none (no result: UGM FP inh, Mtb betalactam, RecA intein inh, GDH-TPI counter, Rv3671c inh)
CC(C)NC(=O)NC(=O)CN1c2cccc3cccc(c23)S1(=O)=O	none
Cc1noc(C)c1CSCC(=O)Oc1ccc(N(C)S(=O)(=O)c2ccccc2)cc1	RecA intein inh 38.1
N#Cc1nc(-c2cccs2)oc1NCCc1ccccc1	FBA Mtb inh active
COc1cccc(C(=O)NN2CC(O)=C(c3nc4ccccc4s3)C2=N)c1	none
CN(C(=O)c1ccc(Br)o1)C1CCCCC1	none
O=C(O)C1C2CC(C(Br)C2Br)C1C(=O)O (stereo unspecified)	none (no result: UGM FP inh, Mtb betalactam, RecA intein inh, Rv3671c inh)
CCn1c(N)c(C(=O)NC2CCCCC2)sc1=S	GDH-TPI counter 43.3
Cc1ccc(C)c(NC(=O)C2CCCN(S(=O)(=O)c3c(C)noc3/C=C/N(C)C)C2)c1 (stereo unspecified)	GDH-TPI counter 38.5
NC(c1csc(Nc2ccc(C(=O)c3ccccc3)cc2)n1)C1CCCCC1 (stereo unspecified)	none (no result: UGM FP inh, Mtb betalactam, RecA intein inh, Rv3671c inh)
CN1/C(=C\C=N\NC(=O)c2cccnc2)C(C)(C)c2ccccc21	none
O=[N+]([O-])C(/C=C(\Cl)[N+](=O)[O-])=C1N(Cc2ccc(Cl)nc2)CCN1Cc1ccc(Cl)nc1	RecA intein inh 61
Cc1ccc(NC(=O)CCOc2ccccc2C)cc1F	none
Cc1c(CC(=O)N2CCC(O)CC2)c(=O)oc2cc3c(cc12)CCC1(CCCCC1)O3	FBA Mtb inh 181 (no result: UGM FP inh, Mtb betalactam, RecA intein inh, Rv3671c inh)
Cc1nnc(Sc2cc(NCCO)c([N+](=O)[O-])c3nonc23)s1	RecA intein inh 93 (no result: UGM FP inh, Mtb betalactam, Rv3671c inh)
O=C(CNc1ccc2c(c1)OCO2)N/N=C\c1cn(Cc2ccccc2)c2ccccc12	GDH-TPI counter 31
CCCc1c(C(=O)N/N=C/c2ccncc2)nnn1-c1nonc1N	none (no result: UGM FP inh, Mtb betalactam, Rv3671c inh)
O=C(CN1C(=O)c2ccccc2S1(=O)=O)c1ccc(O)c(O)c1	GDH-TPI counter 58.6
CC(C)Oc1ccc(CNC(=O)Cn2ccc3cc(S(=O)(=O)N4CCCC4)ccc32)cc1	none
CC(=O)/C=C1/C(=O)Nc2ccccc21	RecA intein inh 62
Cc1ccccc1C(=O)N1[C@@H](C(C)C)COc2cc(Br)ccc2S1(=O)=O	none (no result: UGM FP inh, Mtb betalactam, RecA intein inh, Rv3671c inh)
O=[N+]([O-])c1ccccc1C(=Nc1ccccc1)c1c(O)cc(O)cc1O	GDH-TPI counter 32.4 (no result: UGM FP inh, Mtb betalactam, RecA intein inh, Rv3671c inh)
Fc1ccc(/C=N/Nc2ncnc3nc[nH]c23)cc1F	GDH-TPI counter 42.2
CCN(CC)S(=O)(=O)c1ccc(N/N=C(\C)c2ccncc2)nc1	GDH-TPI counter 38
COc1cc(OCc2ccccc2)c2c(CCC(=O)O)cc(=O)oc2c1	FBA Mtb inh active (no result: UGM FP inh, Mtb betalactam, RecA intein inh, Rv3671c inh)
COc1ccc(OC)c(C2=NS(=O)(=O)N(C)C(C(=O)Nc3ccc(F)cc3F)=C2)c1	none
Cc1cc(=O)oc2cc(NC(=O)c3ccc(OC(F)F)cc3)ccc12	none
CN(C(=O)CSCC(=O)Nc1ccc(Cl)cc1)C1CCCCC1	none (no result: RecA intein inh)
O=C(COc1ccc2ccc(=O)oc2c1)N1CCN(C(=O)C2COc3ccccc3O2)CC1 (stereo unspecified)	none
Nc1nc(Nc2ccccc2)sc1C(=O)c1ccccc1	none
COc1ccc2c(C(=O)NCCCCO)c(-c3ccc(S(C)(=O)=O)cc3)sc2c1	FBA Mtb inh active (no result: RecA intein inh)
COc1ccc(/C(C)=N/N=C2/NC(=O)CC(C(=O)O)S2)cc1F (stereo unspecified)	GDH-TPI counter 51.9
Cc1ccccc1-n1nnnc1SCC(=O)NCC1(N2CCOCC2)CCCCC1	none (no result: RecA intein inh)
O=C(O)c1cc2c(ccc3ccccc32)oc1=O	FBA Mtb inh active
CC(C)(Oc1ccc(Cl)cc1)C(=O)NC1=NN(c2ccccc2)C(=O)C1	none
N#C/C(=C\c1ccc(F)cc1)C(=O)Nc1ccccn1	none
O=C(Nc1ccc(Cl)c(C(F)(F)F)c1)C1Cc2c(-c3ccccc3)ccnc2O1 (stereo unspecified)	none (no result: UGM FP inh, Mtb betalactam, RecA intein inh, Rv3671c inh)
COc1ccc(/C=N/NC(=S)Nc2ccccc2[N+](=O)[O-])cc1O	GDH-TPI counter 49.4
CCOC(=O)CSc1nc2nc(Cl)c(Cl)nc2[nH]1	FBA Mtb inh active, GDH-TPI counter 33 (no result: UGM FP inh, Mtb betalactam, RecA intein inh, Rv3671c inh)
CCOC(=O)c1ccc(NC(=S)P(=O)(c2ccccc2)c2ccccc2)cc1	none (no result: UGM FP inh, Mtb betalactam, RecA intein inh, Rv3671c inh)
Nc1nc(NC(=O)/C=C\C(=O)O)nn1-c1ccccc1	none
COc1ccccc1C1C=C(c2ccc(Cl)cc2)Nc2nc(NS(C)(=O)=O)nn21 (stereo unspecified)	none (no result: FBA Mtb inh, GDH-TPI counter)
CC(C)(C)SC(=O)C[C@@H]1NS(=O)(=O)OC2CCCCC21 (stereo partly specified)	none
CCc1cc(=O)oc2cc(OS(C)(=O)=O)ccc12	none
CN(C)c1ccc(C(=O)Nc2ccc(S(=O)(=O)NC3=NCCCCC3)cc2)cc1	GDH-TPI counter 32.5
CC1CCC(C(C)C)C(=O)/C1=C/c1ccc(N)cc1 (stereo unspecified)	GDH-TPI counter 36.4
Cc1cccc(Nc2ncc3c(n2)CC(c2ccco2)CC3=O)c1 (stereo unspecified)	none
CC(Sc1nc(-c2ccco2)nc2c1c(=O)n(C)c(=O)n2C)C(=O)O (stereo unspecified)	GDH-TPI counter 32
COc1cc2cc(C)c(SCC(=O)N3CCN(C(=O)c4ccco4)CC3)nc2cc1OC	GDH-TPI counter 44
